# Calls of active or inactive are those of the source.
# Tests used:
# [1] = optical density shifts of acrAB sulA E. coli – strain DRC41, OD650, 48 h, E. coli filamentation inducer project, primary screen (AID 1152); conditions: higher = more signal, called active from +8 up or from −8 down;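 further: E. coli MC1000 strain DRC41 lacking acrAB efflux pump and sulA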
# [2] = probe aLefty1 binding on compound microarray – biochemical, small-molecule microarray, 635/667 nm fluorescence, primary screen (AID 1153); conditions: higher = more signal;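 further: score merges spot fluorescence with signal-to-noise ratio from the scanned slide images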
# [3] = plasmodial surface anion channel blockers, osmotic lysis – cell-based, P. falciparum Indochina, OD700, 1 h, primary screen (AID 1154); conditions: P. falciparum Indochina infected RBC osmotic lysis, higher = more signal, called active from +8 up or from −8 down
# [4] = plasmodial surface anion channel blockers, osmotic lysis – cell-based, P. falciparum Indochina, OD700, 2 h, primary screen (AID 1155);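 further: lysis reports solute entry through the parasite surface anion channel PSAC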; conditions: P. falciparum Indochina infected erythrocytes, higher = more signal, called active from +8 up or from −8 down
# [5] = changes in parasitized red cell lysis, either direction – P. falciparum Indochina, OD700, 3 h, PSAC antagonist project, primary screen (AID 1156); conditions: P. falciparum-infected erythrocytes, osmotic lysis, higher = more signal, called active from +8 up or from −8 down
# [6] = plasmodial surface anion channel blockers, osmotic lysis – cell-based, P. falciparum Indochina, OD700, 18 h, primary screen (AID 1157); conditions: P. falciparum Indochina infected erythrocytes, osmotic lysis OD700, 18 h; higher = more signal, called active from +8 up or from −8 down
# [7] = S6 kinase pathway phospho-S6 level changes – cell-based, A549, cytoblot, luminescence, serum-stimulated, primary screen (AID 1158); conditions: 5 h, higher = more signal;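 further: serum-stimulated A549 lung adenocarcinoma cells; signal is phosphorylated S6 detected by cytoblot immunostaining with HRP secondary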
# [8] = molecular target: NADPH oxidase 2 (Homo sapiens) (UniProt P04839); test: compounds shifting NOX2 Amplex Red fluorescence – cell-based, HEK293-NOX2, PMA-stimulated, NOX inhibitor project, primary screen (AID 1159); conditions: 45 min, higher = more signal, called active from +8 up or from −8 down; further: test concentration not given here
# [9] = molecular target: NADPH oxidase 4 (Homo sapiens) (UniProt Q9NPH5); test: compounds shifting NOX4 Amplex Red fluorescence – cell-based, HEK293-NOX4, tetracycline-induced, NOX inhibitor project, primary screen (AID 1160); conditions: HEK293-NOX4, Amplex Red H2O2 fluorescence, 45 min; higher = more signal, called active from +8 up or from −8 down
# [10] = molecular target: NADPH oxidase 5 (Homo sapiens) (UniProt Q96PH1); test: compounds shifting NOX5 Amplex Red fluorescence – cell-based, HEK293-NOX5, NOX inhibitor project, primary screen (AID 1161); conditions: HEK293-NOX5, ionomycin, 45 min, higher = more signal
# [11] = compound effects on lung adenocarcinoma cell viability – A549, calcein-AM fluorescence, 48 h, basal, profiling panel (AID 1162); conditions: higher = more signal; further: test concentration not given here
# [12] = compound effects on differentiated 3T3-L1 adipocyte viability – cell-based, 3T3-L1 adipocytes, calcein-AM fluorescence, 48 h, basal, profiling panel (AID 1163); conditions: 3T3-L1 adipocytes viability, higher = more signal; further: test concentration not given here
# [13] = compound effects on hepatocellular carcinoma cell viability – HepG2, calcein-AM fluorescence, 48 h, basal, profiling panel (AID 1164); conditions: higher = more signal; further: test concentration not given here
# [14] = compound effects on multiple myeloma cell viability – MM1S, calcein-AM fluorescence, 48 h, basal, profiling panel (AID 1165); conditions: higher = more signal; further: test concentration not given here
# [15] = calcein-AM signal in unstimulated myeloma cells – cell-based, calcein-AM fluorescence, 48 h, PK04 Diversity Set, profiling panel (AID 1166); conditions: RPMI8226 myeloma viability, higher = more signal;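 further: cells grown under basal conditions without added stimulus; test concentration not given here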
# [16] = JC-1 mitochondrial signal, unstimulated HepG2 cells – cell-based, JC-1 fluorescence, 24 h, 100 nL compound, profiling panel (AID 1167); conditions: HepG2 mitochondrial potential, higher = more signal; further: test concentration not given here
# [17] = JC-1 mitochondrial signal, unstimulated adipocytes – cell-based, JC-1 fluorescence, 3T3-L1 adipocytes, 24 h, 100 nL compound, profiling panel (AID 1168); conditions: JC-1 mitochondrial fluorescence, higher = more signal, called active from +8 up or from −8 down; further: test concentration not given here
# [18] = JC-1 mitochondrial signal, unstimulated myeloma cells – cell-based, JC-1 fluorescence, RPMI8226, 24 h, 100 nL compound, profiling panel (AID 1169); conditions: JC-1 mitochondrial potential fluorescence, higher = more signal; further: test concentration not given here
# [19] = JC-1 mitochondrial signal, unstimulated MM1S myeloma – cell-based, JC-1 fluorescence, 24 h, 100 nL compound, profiling panel (AID 1170); conditions: MM1S mitochondrial potential, higher = more signal; further: test concentration not given here
# [20] = resazurin metabolic signal in A549 cells – cell-based, resazurin fluorescence, 24 h, PK04 Diversity Set, profiling panel (AID 1171); conditions: A549 viability, higher = more signal, called active from +8 up or from −8 down; further: test concentration not given here
# Sequence of NADPH oxidase 4 (Homo sapiens) (Q9NPH5 whole entry, looked up): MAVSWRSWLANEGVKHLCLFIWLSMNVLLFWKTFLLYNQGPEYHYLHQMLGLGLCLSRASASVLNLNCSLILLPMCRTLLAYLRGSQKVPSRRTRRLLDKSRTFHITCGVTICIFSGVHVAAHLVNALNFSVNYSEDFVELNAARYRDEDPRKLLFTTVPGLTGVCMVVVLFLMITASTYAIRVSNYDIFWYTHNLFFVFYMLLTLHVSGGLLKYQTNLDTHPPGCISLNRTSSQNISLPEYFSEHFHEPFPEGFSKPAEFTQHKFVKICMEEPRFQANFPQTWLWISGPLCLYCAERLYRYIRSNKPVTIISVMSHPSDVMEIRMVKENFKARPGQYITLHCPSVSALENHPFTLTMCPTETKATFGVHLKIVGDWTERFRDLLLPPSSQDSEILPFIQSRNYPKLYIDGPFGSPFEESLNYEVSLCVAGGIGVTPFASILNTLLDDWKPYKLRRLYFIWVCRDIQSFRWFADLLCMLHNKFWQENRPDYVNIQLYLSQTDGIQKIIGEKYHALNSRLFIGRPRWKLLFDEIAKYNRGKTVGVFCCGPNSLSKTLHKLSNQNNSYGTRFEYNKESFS
# Sequence of NADPH oxidase 2 (Homo sapiens) (P04839 whole entry, looked up): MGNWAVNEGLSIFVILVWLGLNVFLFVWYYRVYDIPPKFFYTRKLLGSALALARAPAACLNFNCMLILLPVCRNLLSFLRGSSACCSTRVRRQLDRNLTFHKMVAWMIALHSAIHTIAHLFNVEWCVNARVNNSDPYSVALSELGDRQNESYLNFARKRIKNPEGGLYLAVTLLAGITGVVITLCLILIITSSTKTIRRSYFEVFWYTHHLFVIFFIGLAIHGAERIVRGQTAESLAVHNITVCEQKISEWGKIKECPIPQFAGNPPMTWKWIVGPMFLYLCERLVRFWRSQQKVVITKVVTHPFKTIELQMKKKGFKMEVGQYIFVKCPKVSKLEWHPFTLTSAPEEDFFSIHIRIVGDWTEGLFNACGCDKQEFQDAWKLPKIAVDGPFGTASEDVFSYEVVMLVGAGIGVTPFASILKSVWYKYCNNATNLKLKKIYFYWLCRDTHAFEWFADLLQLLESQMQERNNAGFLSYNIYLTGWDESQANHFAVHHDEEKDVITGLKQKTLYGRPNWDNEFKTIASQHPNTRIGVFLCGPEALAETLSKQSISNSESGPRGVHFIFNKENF
# Sequence of NADPH oxidase 5 (Homo sapiens) (Q96PH1 whole entry, looked up): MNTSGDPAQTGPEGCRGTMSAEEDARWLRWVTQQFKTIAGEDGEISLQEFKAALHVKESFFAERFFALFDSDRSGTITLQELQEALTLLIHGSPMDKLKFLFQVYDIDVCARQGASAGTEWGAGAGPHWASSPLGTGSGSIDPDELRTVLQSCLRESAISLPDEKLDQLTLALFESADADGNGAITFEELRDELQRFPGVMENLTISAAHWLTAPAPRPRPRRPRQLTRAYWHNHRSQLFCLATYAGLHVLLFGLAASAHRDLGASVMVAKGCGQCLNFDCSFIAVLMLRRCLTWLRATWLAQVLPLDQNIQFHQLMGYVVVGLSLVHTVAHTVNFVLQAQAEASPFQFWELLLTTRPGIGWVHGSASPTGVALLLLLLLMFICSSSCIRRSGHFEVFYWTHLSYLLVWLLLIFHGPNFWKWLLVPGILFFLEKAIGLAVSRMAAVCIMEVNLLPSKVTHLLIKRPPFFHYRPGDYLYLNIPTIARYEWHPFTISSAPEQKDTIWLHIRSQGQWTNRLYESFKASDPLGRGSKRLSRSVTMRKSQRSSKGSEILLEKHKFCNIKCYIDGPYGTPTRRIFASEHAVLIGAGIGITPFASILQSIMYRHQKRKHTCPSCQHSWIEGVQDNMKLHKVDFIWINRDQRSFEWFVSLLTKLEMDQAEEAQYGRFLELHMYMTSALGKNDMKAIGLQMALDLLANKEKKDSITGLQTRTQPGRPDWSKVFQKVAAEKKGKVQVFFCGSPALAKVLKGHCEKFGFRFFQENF
SMILES,z-score [1],composite z-score [2],z-score [3],z-score [4],z-score [5],z-score [6],z-score [7],z-score [8],z-score [9],z-score [10],z-score [11],z-score [12],z-score [13],z-score [14],z-score [15],z-score [16],z-score [17],z-score [18],z-score [19],z-score [20]
COc1cccc([C@H]2Oc3ccc(OC)cc3C(=NOC[C@@H](O)[C@H]3O[C@@H]4OC(C)(C)O[C@@H]4[C@H]3O)[C@@H]2O)c1,-0.0985 (inactive),-0.387,5.05 (inactive),0.458 (inactive),-0.128 (inactive),0.537 (inactive),-0.512,-0.895 (inactive),-0.776 (inactive),-0.23,-0.0077,0.568,-1.49,-0.174,-0.684,-1.27,-0.751 (inactive),-0.578,0.49,-0.794 (inactive)
C#CCCCON=C1C[C@@H](O)[C@@H](O)[C@@H]2[C@@H]3C(=O)N(CC)C(=O)[C@@H]3CC[C@@H]12,-0.229 (inactive),-0.243,0.299 (inactive),0.363 (inactive),-0.26 (inactive),-0.0637 (inactive),-0.595,0.275 (inactive),0.764 (inactive),-0.64,-0.36,-0.843,0.075,0.0133,0.338,-0.836,-1.26 (inactive),-0.0744,-0.312,-0.526 (inactive)
C[C@@H]1CC[C@H]2C(=O)O[C@@H](COc3ccc(C(C)(C)C)cc3)CN2[C@@H]1c1ccc(Br)cc1,0.328 (inactive),-0.229,0.857 (inactive),0.681 (inactive),-1.34 (inactive),0.54 (inactive),-0.0874,-0.303 (inactive),0.732 (inactive),0.154,0.373,1.03,0.843,-2.33,-0.391,-1.05,-0.391 (inactive),-0.509,0.291,1.99 (inactive)
CON=C(C)CCC(=O)OC[C@H]1O[C@H](c2ccccc2)C=C[C@@H]1Oc1ccc(OC)cc1,-2.31 (inactive),-0.196,5.54 (inactive),1.17 (inactive),12.7 (active),0.49 (inactive),-0.312,-2.7 (inactive),-0.458 (inactive),-4.44,-0.208,-0.119,-0.646,-1.32,-0.0394,-1.05,0.0208 (inactive),0.00696,-0.0885,0.525 (inactive)
CC(=O)OC[C@H]1O[C@H](CC=NO[C@H](C)c2cn([C@H](CO)Cc3ccccc3)nn2)C=C[C@@H]1OC(C)=O,-0.176 (inactive),-0.007,0.639 (inactive),0.103 (inactive),0.238 (inactive),0.391 (inactive),-0.871,-0.0815 (inactive),0.835 (inactive),-1.3,-0.404,-0.857,-0.0224,-0.955,-1.94,-0.485,-0.963 (inactive),0.013,0.186,0.322 (inactive)
COc1cccc([C@H]2Oc3ccc(OC)cc3C(=NOC(C)CN3CCCCc4nc(C)c(C)cc43)[C@@H]2O)c1 (stereo not given in full),0.751 (inactive),-0.103,1.82 (inactive),0.59 (inactive),0.32 (inactive),0.342 (inactive),-0.887,-2.44 (inactive),-0.284 (inactive),-0.892,0.217,-0.527,0.0117,-1.02,-0.836,-0.108,-0.832 (inactive),-0.00251,-0.144,-0.565 (inactive)
CC(C)CON=C1C[C@@H](O)[C@@H](O)[C@@H]2[C@@H]3C(=O)N(C(C)(C)C)C(=O)[C@@H]3CC[C@H]12,0.288 (inactive),-0.0162,0.221 (inactive),-0.239 (inactive),-0.814 (inactive),-0.089 (inactive),-0.382,1.47 (inactive),0.594 (inactive),0.325,0.539,-0.519,-0.248,0.246,0.0151,-0.772,-0.697 (inactive),-0.369,-0.465,-0.77 (inactive)
CC(C)CON=C1[C@H]2CCn3c(=O)n(Cc4cc5c(cc4Cl)OCO5)c(=O)n3[C@H]2[C@H](O)[C@@H]2O[C@H]12,-1.41 (inactive),0.0004,0.292 (inactive),-1.05 (inactive),0.599 (inactive),-2.22 (inactive),0.261,0.42 (inactive),0.223 (inactive),-0.799,-1.37,0.719,-0.0623,-0.053,-0.62,-0.0638,-0.443 (inactive),0.207,-0.354,-0.647 (inactive)
O=C1CCCC=C1C(O)CCOC(c1ccccc1)(c1ccccc1)c1ccccc1 (stereo not given),-1.03 (inactive),-0.0969,1.52 (inactive),-0.349 (inactive),-0.205 (inactive),-0.217 (inactive),-0.0632,1.69 (inactive),-1.48 (inactive),-0.832,-0.893,-0.268,-0.26,-3.43,-3.62,-2.77,-0.115 (inactive),-0.879,-0.0919,0.418 (inactive)

# From PubChem BioAssay
